Only some compounds are listed: those with a hit (about 4.1% of all), similar ones and a draw of the others.
Mdm2 MdmX PPI: human Mdm2/MdmX binding inhibition; inhibition, % at 8 µM; hit rate 3% among 330,000; SaOS-2 split-luciferase Mdm2/MdmX complementation, luminescence; O15151+Q00987; AID 485346;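 active = inhibition of at least 50% at 8 µM in the primary screen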
Target sequence (O15151 whole entry, looked up): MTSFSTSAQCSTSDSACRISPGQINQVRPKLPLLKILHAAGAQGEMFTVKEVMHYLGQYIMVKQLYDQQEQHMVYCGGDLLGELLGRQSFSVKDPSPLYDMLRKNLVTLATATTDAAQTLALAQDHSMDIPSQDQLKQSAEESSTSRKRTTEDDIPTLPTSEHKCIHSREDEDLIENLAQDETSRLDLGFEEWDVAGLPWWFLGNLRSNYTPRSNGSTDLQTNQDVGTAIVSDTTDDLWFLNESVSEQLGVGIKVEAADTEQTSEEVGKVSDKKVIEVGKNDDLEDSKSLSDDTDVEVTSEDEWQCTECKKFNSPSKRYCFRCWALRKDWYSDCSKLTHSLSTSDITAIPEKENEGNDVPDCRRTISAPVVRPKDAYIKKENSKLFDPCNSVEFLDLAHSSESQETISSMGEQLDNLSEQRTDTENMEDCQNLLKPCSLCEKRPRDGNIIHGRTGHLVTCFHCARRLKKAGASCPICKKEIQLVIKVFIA
Target sequence (Q00987 whole entry, looked up): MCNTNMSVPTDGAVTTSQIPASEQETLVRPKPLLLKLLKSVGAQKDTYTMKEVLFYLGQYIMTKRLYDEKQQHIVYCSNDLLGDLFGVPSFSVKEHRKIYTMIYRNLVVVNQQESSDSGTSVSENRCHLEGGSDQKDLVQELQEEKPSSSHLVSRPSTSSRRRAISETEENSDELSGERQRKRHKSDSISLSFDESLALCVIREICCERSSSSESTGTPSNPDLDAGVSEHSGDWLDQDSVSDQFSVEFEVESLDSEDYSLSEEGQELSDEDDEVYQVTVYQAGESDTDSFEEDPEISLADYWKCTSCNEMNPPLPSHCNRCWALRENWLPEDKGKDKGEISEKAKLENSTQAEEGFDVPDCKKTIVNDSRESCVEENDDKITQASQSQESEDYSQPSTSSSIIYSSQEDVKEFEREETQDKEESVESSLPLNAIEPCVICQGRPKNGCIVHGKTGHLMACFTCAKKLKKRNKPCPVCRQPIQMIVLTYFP
Bfl-1 A1 inh: inhibitors of the anti-apoptotic protein A1, read as caspase activation; MEF A1-2A-BIM cells, Caspase-Glo 3/7 luminescence, 3 h; percent of clofoctol response, vehicle zero; caspase activation, % (concentration not given with the values); hit rate 0.066% among 330,000; AID 2462;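 active = over half of replicate activation scores above 10%, or exactly half above 10 with the replicate mean above 10; inconclusive = replicate mean below 10 yet half the replicates above 10; inactive = over half of replicates below 10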
CSC inhib: cancer stem cell inhibition; cancer stem cell-like cells viability, luminescence; inhibition, % at 7.5 µM; hit rate 1.1% among 300,000; in the data active = inhibition above about 75%; inconclusive = no clear call, values can overlap the other calls; tested in HMLE shEcad cells
aSyn 5UTR inh: MLPCN primary screen, SNCA 5' untranslated region. alpha-synuclein 5'UTR reporter, inhibitor activity. inhibition, % (tested at 7.5 µM). hit rate 0.82% among 300,000. AID 1813; in the data active = inhibition above about 60%; inconclusive = no clear call, values can overlap the other calls;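 note: H4 neuroglioblastoma cells stably carrying SNCA 5'UTR luciferase fusion; 0% = DMSO wells and 100% = positive control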
Beta apoptosis: beta cell apoptosis inhibition | INS-1E cytokine-induced death, ATP luminescence, 48 h; percent of positive-control rescue, neutral wells zero | protection from apoptosis, % (test concentration not listed) | hit rate 0.8% among 300,000 | AID 435005;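 active = Every replicate reaches about 75%, or at least half do and their mean reaches it too, limit read from the data; inconclusive = At least half of replicates reach the limit but their mean does not; inactive = Under half of replicates reach the limit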;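 note: 0% = cytokine-treated negative control wells and 100% = positive control rescue; higher means more ATP so stronger rescue from cytokine killing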
Mdm2 MdmX conf: human Mdm2/MdmX binding inhibition, confirmed; shares compounds with Mdm2 MdmX PPI; luminescent assay; inhibition, % at 8 µM; hit rate 55% among 10,000; AID 489028; in the data active = inhibition above about 40%
FLuc counter: inhibits full-length luciferase, flagging false Mdm2/MdmX hits. inhibition, % at 8 µM. hit rate 77% among 6,200. shares compounds with Mdm2 MdmX PPI. SaOS-2 full-length luciferase counterscreen, luminescence;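 active = mean inhibition at 8 µM reaching about 37%, which flags the compound as non-specific, limit read from the data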;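 note: p53-null SaOS-2 cells with luciferase driven by a doxycycline-inducible promoter; compound on cells about two nights before reading with doxycycline added after day one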
* = called active by the depositor; ? = inconclusive; / = no result shown.

SMILES | Mdm2 MdmX PPI | Bfl-1 A1 inh | CSC inhib | aSyn 5UTR inh | Beta apoptosis | Mdm2 MdmX conf | FLuc counter
O=C(c1cccc(N2CCNC2=O)c1)N1CCCC(Nc2cccc(F)c2)C1 (stereo not given) | 23.7 | -0.8 | -4.5 | -3.9 | -3.7 | / | /
Cc1[nH]c2ccccc2c1C(=O)CSc1nc2ccccc2c(=O)n1CCCN1CCOCC1 | 58.8* | 1.1 | 7.5 | -66.9 | -4.2 | 15.2 | /
COc1ccc(NC(=O)NCCCCc2ccccc2)c(OC)c1 | 58.1* | -0.3 | 0.9 | 3.5 | -8.0 | 23.4 | /
CSCC[C@H](NS(=O)(=O)c1ccc(C(C)=O)cc1)c1nnc2ccccn12 | 20.1 | -0.3 | -25.1 | -36.5 | -4.7 | / | /
O=C(Nc1cc(S(=O)(=O)Nc2ccc(Cl)cc2)ccc1N1CCCCC1)c1ccc(F)cc1Cl | 67.2* | -0.4 | 77.5* | 24.0 | 9.1 | 21.2 | /
O=C(O)c1cccc(N/N=C/c2cn(-c3ccccc3)nc2-c2cccs2)c1 | 14.7 | 1.1 | 5.5 | -68.5 | -8.0 | / | /
O=C(CCNC(=O)c1ccc([N+](=O)[O-])cc1)Nc1ccc(F)cc1F | -1.7 | 0.5 | 0.0 | -5.0 | 0.4 | / | /
COc1ccc(-c2nnc(NC(=O)c3ccc(S(=O)(=O)N4CCCc5ccccc54)cc3)o2)cc1 | 61.8* | -0.1 | / | 69.0* | 3.2 | 59.0* | 46.4*
CCc1ccc(NC(=O)C2CCN(S(=O)(=O)c3ccc4[nH]c(=O)ccc4c3)CC2)cc1 | 43.1 | -0.6 | / | -14.5 | -3.3 | / | /
Cc1cc(C)c(S(=O)(=O)Nc2ccc3c4c(cccc24)CC3)c(C)c1 | 75.0* | 0.3 | 92.5* | 106.0* | 14.5 | 63.1* | 107.0*
COc1ccc(N/N=C(/C)c2cnnc(-c3ccccc3)n2)cc1 | 78.8* | -0.7 | 9.7 | -70.2 | 8.2 | -2.5 | /
CCOc1ccc2nc(Cl)c(/C=C/C(=O)c3ccco3)cc2c1 | 53.2* | 1.3 | 5.0 | -17.8 | 0.8 | 7.0 | /
COc1cc2oc(=O)cc(-c3ccc(-c4ccc(CO)cc4)cc3)c2c(OC)c1OC | 68.3* | / | / | / | / | 64.5* | 48.1*
O=C(Oc1c(Cl)cc(Cl)c2cccnc12)c1cccs1 | 76.0* | 0.1 | 121.4* | 16.9 | 75.0* | 57.2* | 32.1
COc1ccccc1Nc1c2ccccc2nc2ccccc12 | 53.5* | -1.0 | 22.2 | -44.8 | 33.3 | 48.2* | 69.4*
CC(=O)c1ccc(OC(=O)c2nc(-c3ccccc3)oc2C)cc1 | 20.8 | 0.2 | 0.9 | 14.2 | -2.6 | / | /
COc1ccc(-c2csc3ncnc(Sc4nnnn4C)c23)cc1 | 68.1* | 1.7 | 52.5 | / | -18.5 | 45.6* | 20.8
Cc1ccc(S(=O)(=O)c2nc(S(C)(=O)=O)sc2N2CCC(C)CC2)cc1 | 53.5* | -1.2 | -8.6 | 16.3 | -8.7 | 6.8 | /
CCOc1ccc(NS(=O)(=O)c2cc(NC(=O)c3ccc(C)cc3)ccc2Cl)cc1 | 57.0* | -0.6 | 60.1 | 10.1 | 28.4 | 66.8* | 63.9*
CCOc1cc(-c2cc(-c3ccc(N)cc3)nc(N)c2C#N)ccc1O | 51.1* | -2.8 | 37.1 | 19.1 | -0.3 | 26.3 | 123.8*
O=C(Nc1ccc(Br)cc1)c1cc(-c2ccncc2)nc2ccccc12 | 62.4* | 1.2 | -5.2 | / | 0.7 | 50.9* | 45.4*
COc1cccc(NC(=S)N(CCCN2CCCC2)Cc2ccco2)c1 | 4.9 | 0.2 | -14.9 | 0.5 | -16.5 | / | /
CCOC(=O)c1ccc(Nc2ncnc3c2cnn3C)cc1 | 7.9 | 0.1 | -1.3 | -1.0 | 4.9 | / | /
CC(C)(C)OC(=O)NCCCCCNC(=O)c1[nH]cnc1C(=O)N[C@@H](Cc1ccccc1)C(=O)OC(C)(C)C | 4.7 | 0.3 | / | / | 5.0 | / | /
CCOc1ccc(Br)cc1S(=O)(=O)Nc1cccc(S(=O)(=O)Nc2ccccc2C(=O)O)c1 | 3.4 | -0.2 | 3.2 | / | 1.3 | / | /
SMILES | Mdm2 MdmX PPI | Bfl-1 A1 inh | CSC inhib | aSyn 5UTR inh | Beta apoptosis | Mdm2 MdmX conf | FLuc counter
C=CCn1c(SCC(=O)c2[nH]c(C)c(C(=O)OCC)c2C)nc2scc(-c3ccccc3)c2c1=O | 95.2* | 0.7 | 6.0 | ? | -3.7 | 60.0* | 46.3*
Cc1cccc(NC(=O)Nc2ccc(Oc3c(F)c(F)c(F)c(F)c3F)cc2)c1 | 41.1 | 0.2 | 17.8 | 6.2 | 14.0 | / | /
O=C(Nc1ccc(Cl)cc1)Nc1nnc(SCc2ccccc2)s1 | -13.0 | 0.4 | 15.2 | -54.8 | 10.5 | / | /
Cc1cccc(NC(=O)CSCC(=O)NCc2ccco2)c1 | 18.5 | -0.9 | -5.9 | -0.2 | -3.5 | / | /
CCCCC(=O)Nc1ccc(C(=O)Nc2ccc(S(=O)(=O)Nc3ccc(C)cc3)cc2)cc1 | 62.6* | -0.1 | -4.7 | 53.5 | -3.0 | 38.9 | 40.6*
COc1ccccc1NCC(=O)N/N=C/c1cccnc1 | 0.0 | -0.5 | -8.2 | 4.6 | -0.3 | / | /
CS(=O)(=O)c1ccc(Sc2nc3ccccc3[nH]2)c([N+](=O)[O-])c1 | 7.1 | 1.6 | 5.9 | -8.0 | -11.6 | / | /
Cc1cccc(Nc2nc(N)c([N+](=O)[O-])c(NCc3ccccc3)n2)c1 | 51.6* | 0.3 | 61.1 | 14.5 | / | 33.5 | /
Cc1cc(C)cc(NS(=O)(=O)c2cccs2)c1 | 12.2 | 0.3 | / | 14.8 | -7.6 | / | /
CCCCCCCCCCOC(=O)Cn1c(COc2ccccc2OC)[n+](C)c2ccccc21 | 99.8* | -0.6 | 93.2* | 80.6* | 107.2* | 89.4* | 16.3
Cc1ccccc1NC(=S)N/N=C/C(C)c1ccccc1 (stereo not given) | -1.2 | -0.5 | / | -0.4 | -2.6 | / | /
CNCc1ccccc1Sc1cccc2ccccc12 | 33.9 | 0.2 | 8.7 | 8.1 | 12.8 | / | /
COC(=O)c1cc2ccsc2n1Cc1nc(-c2ccc(OC)cc2)oc1C | 60.4* | 0.2 | / | 20.6 | / | 5.7 | /
Cc1cccc(OCC(O)Cn2c(=N)n(CCN3CCCCC3)c3ccccc32)c1 (stereo not given) | 53.1* | 0.8 | 10.7 | -58.5 | 16.8 | 46.4* | 61.3*
CCCC1=Nc2cc(C(=O)NCCCOCC)ccc2Sc2ccccc21 | 59.8* | 0.4 | 52.5 | 66.5* | 32.0 | 72.4* | 123.5*
O=C(Nc1ccc([N+](=O)[O-])cc1Br)c1cc2ccccc2nc1Cl | 84.6* | 1.8 | -6.7 | -18.2 | 2.7 | 12.6 | /
C=CC[n+]1c(-c2ccc(OC)cc2)csc1NNC(=O)Nc1ccccc1 | 28.5 | -1.1 | / | -17.5 | / | / | /
CC1CN(S(=O)(=O)c2ccc(C(=O)Nc3nnc(-c4ccc5c(c4)CCCC5)o3)cc2)CC(C)O1 (stereo not given) | 67.1* | -0.1 | 18.9 | 75.6* | 41.5 | 31.9 | 59.2*
CC(OC(=O)C1CSC2(C)CCC(=O)N12)C(=O)Nc1ccc(F)cc1 (stereo not given) | 2.7 | 0.3 | / | / | -3.2 | / | /
Cc1ccc(N2C(=O)c3ccccc3C2Nc2ccccc2F)nc1 (stereo not given) | -1.1 | -0.2 | 39.3 | -26.6 | 0.2 | / | /

Compound activity (PubChem BioAssay)
